Our source for the growth values is PubChem BioAssay (NCI).

Compounds without any hit were thinned out: in the full panel of roughly 83,000, 20% have a hit.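 Activity criterion: percent growth below 10, measured after cells in 96-well plates were exposed to a single compound concentration for 48 hours.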 Active and inactive are the calls of the source.

This assay deals with TK-10 renal. As to the kind of experiment: NCI-60 one-dose screen, 48 h (100 = growth as untreated, 0 = no growth, -100 = all killed). The note with it: 10 µM unless noted. As to the method:
Growth inhibition of the TK-10 human tumor cell line is measured as a screen for anti-cancer activity. Cells are grown in 96 well plates and exposed to the test compound for 48 hours. Compounds are tested at a single concentration, which is 10^-5 M for most compounds. The reported endpoint is percent growth (GI% or GIPRCNT), where numbers from 0 - 100% represent growth inhibition, and numbers from -100% - 0 represent cell death. For example, a value of 40 represents 60% growth inhibition. A value of 0 means no net growth occurred over the course of the experiment. A value of -40 indicates 40% of cells at the beginning of the experiment died by the end of the experiment. A value of -100 means all cells are dead at the end of the experiment.
NCI-60 Human Tumor Cell Lines Screen was performed using the standard one-dose NCI protocol, which is described in more detail at https://dtp.cancer.gov/discovery_development/nci-60/default.htm.
Compounds with GIPRCNT values below 10 were considered active. Activity score was based on GIPRCNT using the following formula: […]
Score is 0 for GIPRCNT values of 100 or above, 50 for GIPRCNT values of 0, and 100 for GIPRCNT values of -100.
Take `CC(C)[C@@]12C[C@@H](OC(=O)[C@H]3CO3)[C@@](C)(O1)[C@@H]1CC[C@@H](C)[C@H]1[C@@H]2OC(=O)/C=C/c1ccccc1`: the growth is 103% (inactive).
The figure for `COc1ccc(C(=O)N2N=C(c3ccc(F)cc3)CC2c2cn(-c3ccccc3)nc2-c2ccccc2)cc1` (stereo not given) is 80.2% (inactive); for `C(=Nc1ccc(-c2ccc(N=Cc3ccccc3)cc2)cc1)c1ccccc1` it is 110% (inactive); for `N=C(N)c1ccc(-c2ccc(-c3cccs3)s2)cc1F` it is -94.3% (active).
For `ClC1=NC(Cl)C(Cl)=N/C1=N\c1ncn[nH]1` (stereo not given) the value was -75.9% (active); for `O=C(CC(=O)c1cccc(Cl)c1)c1cccc(Cl)c1`, 46.6% (inactive); for `CN1C(=O)N(C)C2C1NN=c1s/c(=C\c3ccc(C(F)(F)F)cc3)c(=O)n12` (stereo not given), 55.5% (inactive).
On to `CC(=O)Nc1ccc(/C=N/N2CCCCCC2)cc1`, for which the growth is 114% (inactive).
The figure for `O=C(Nc1cccc(Cl)c1)Nc1ccccc1Cl` is 88.5% (inactive); for `Cc1c(C(=O)CCl)c(=O)n(-c2ccccc2)n1C` it is 40.1% (inactive).
For `COc1cccc(/C=N\Nc2ccc([N+](=O)[O-])cn2)c1O` the value was 73.5% (inactive).
For `O=C(N/N=C\c1cc(Br)ccc1O)c1ccncc1` the value was 43.7% (inactive); for `COc1cccc(NC(=O)OC(C)C)c1`, 100% (inactive); for `COc1ccc(-c2nc(SCCC(C)C)nc(Nc3ccc(C(=O)O)cc3)c2C#N)cc1`, 86.7% (inactive).
For the compound `NNC(=O)CSc1nc2scc(-c3ccccc3)c2c(=O)n1-c1ccccc1`, the growth was 178% (inactive).
With `COc1ccccc1CNCCCN1C(=O)c2ccc3c4c(ccc(c24)C1=O)C(=O)N(CCCNCCCN)C3=O`, the growth is 33.3% (inactive).
For `CCn1c(Cc2ccccc2Nc2c(Cl)cccc2Cl)nnc1SCC(=O)Nc1ccccc1C(F)(F)F` the value was 88% (inactive); for `CC(C)(c1ccccc1)c1cc(O)c(C(C)(C)c2ccccc2)cc1O`, 36.1% (inactive); for `COc1cc(/C=C/c2cc(/C=C/c3ccc(O)c(OC)c3)n(C(=O)c3ccccc3Br)n2)ccc1O`, 65% (inactive).
For `COc1ccc2nc3ccccc3c(NCc3ccc(C)cc3)c2c1` the value was 47% (inactive); for `O=C(CSc1nnc(Cc2ccccc2Nc2c(Cl)cccc2Cl)n1-c1ccccc1)N1N=C(c2ccc3ccccc3c2)CC1c1ccc(Cl)cc1` (stereo not given), 95.5% (inactive).
For `COc1ccc(-c2nc3ccccc3n3cccc23)cc1`, the growth is 138% (inactive).
The figure for `CCN1C(=O)N(CC)C2C1N=C(SC)N2/N=C/C=C/c1ccccc1OC` (stereo not given) is 46.8% (inactive); for `CC(NC(=O)c1ccccc1)C(=O)Nc1ccccc1` (stereo not given) it is 103% (inactive).
For `Cc1ccsc1C(=O)CC(=O)C(F)(F)C(F)(F)C(F)(F)F` the value was 126% (inactive).
For `Clc1ccc(Cl)c(N=Cc2ccc3c(c2)OCO3)c1` the value was 107% (inactive); for `Nc1nc(NC2CC2)cc(-c2cccc(Cl)c2Cl)n1`, 87.3% (inactive).
For the compound `CC(C)(C)c1nn(-c2ccccc2)c2c1C(=O)CSC(c1ccccc1Cl)N2` (stereo not given), the growth is 77.5% (inactive).
As for `CC(C)[C@@H]1C=C2CC[C@H]3[C@](C)(CN)CCC[C@]3(C)[C@H]2CC1`, the growth was 90.8% (inactive).
The figure for `C=CCOC(=O)C1=C(C)NC2=C(C(=O)CCC2)C1c1ccc(F)cc1` (stereo not given) is 111% (inactive); for `CC(C)[C@@]12C[C@@H](OC(=O)C3CO3)[C@@](C)(O1)[C@@H]1CC[C@@H](C)[C@H]1[C@@H]2OC(=O)/C=C/c1ccccc1` (stereo not given in full) it is 119% (inactive).
For `O=c1c2cc(Br)cc(Br)c2nc(-c2ccc(Cl)cc2)n1/N=C/c1cccc(F)c1` the value was 22.3% (inactive).
Turning to `O=P(O)(O)C(O)(Cc1cccnc1)P(=O)(O)O`, the growth is 144% (inactive).
For `CCN(CC)c1ccc2c(cc1=O)[C@@H](NC(C)=O)CCc1cc(OC)c(OC)c(OC)c1-2` the value was 30.8% (inactive); for `COc1cc2ncnc(Nc3ccc(S(=O)(=O)Nc4nccs4)cc3)c2cc1OCCCN1CCOCC1`, 103% (inactive).
The figure for `N=C(N)c1ccc(-c2ccc(-c3ccco3)o2)cc1F` is 7.98% (active); for `COc1ccc(-c2cnc(-c3ccncc3-c3cccc(OC)c3)o2)cc1` it is 30.5% (inactive); for `Cc1csc(N/N=C/c2ccncc2)n1` it is 91% (inactive).
The figure for `CSc1nc(N)c2[nH]c(-c3cc4ccccc4[nH]c3=O)nc2n1` is 106% (inactive); for `CCCCCCCCN(CCCCCCCC)C(=O)CCl` it is 108% (inactive).
